Data on 14 compounds can be found in PubChem BioAssay (NCI).

This is part of a sample that, as a whole, favours compounds with a hit. Of some 83,000 tested, about 20% had one in any assay.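 Cells were grown in 96-well plates and exposed to the test compound at a single concentration for 48 hours; results are reported as percent growth, with values below 10 considered active.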 Values without a mark were called inactive. Active and inactive are the calls of the source.

Test systems include NCI-H23 lung; NCI-H226 lung; NCI-H322M lung; HOP-62 NSCLC; NCI-H460 lung; HOP-92 NSCLC; NCI-H522 lung; 786-0 renal; COLO 205 colon; A549/ATCC NSCLC.
Holding throughout (assay): NCI-60 one-dose screen, 48 h (100 = growth as untreated, 0 = no growth, -100 = all killed)
Conditions in all cases: 10 µM

In the case of `O=C(Nc1ccc(OCC(=O)c2ccccc2)cc1)Nc1ccc(Cl)c(C(F)(F)F)c1`, the growth in the test on NCI-H23 lung was 25.4%; in the test with NCI-H226 lung it was 8.87% (active); with NCI-H322M lung, 28%; in the test on HOP-62 NSCLC, 27.9%; with NCI-H460 lung it was 18.4%; in the test with HOP-92 NSCLC, -14.5% (active). The growth in the test on NCI-H522 lung is -31.7% (active); with 786-0 renal it was 21%; with COLO 205 colon, -3.64% (active).
On to `Cc1ccc(-c2nc3ccc(C(=O)N=Nc4c(O)[nH]c5ccc(Br)cc45)cc3[nH]2)cc1`, for which the growth is -3.58% (active) in the test on NCI-H23 lung; 91.7% in the test on NCI-H226 lung; 77.7% in the test with NCI-H322M lung; 68.7% in the test on HOP-62 NSCLC; 47.8% in the test on NCI-H460 lung; 88.3% in the test on HOP-92 NSCLC. Further, the values for the growth in the test on NCI-H522 lung, in the test on 786-0 renal and in the test on COLO 205 colon were 25%, 36.3% and 61%, respectively.
As to `O=c1c2ccccc2nc(COc2ccccc2)n1/N=C/c1ccc(N2CCOCC2)cc1`, the growth in the test with NCI-H23 lung is 59.2%; in the test with NCI-H226 lung, 37.9%; in the test on NCI-H322M lung, 66.6%; in the test on HOP-62 NSCLC it was 18.4%; in the test on NCI-H460 lung it was 66.2%; in the test on HOP-92 NSCLC, -1.3% (active). Moreover, the values for the growth in the test on NCI-H522 lung, with 786-0 renal and in the test with COLO 205 colon were 33.6%, 45.5% and 80.8%, respectively.
On to `COc1cc2c3c(n(CCCn4ccnc4)c(=O)c2cc1OC)-c1nc2c(cc1C3=O)OCO2`, for which the growth was 20% in the test on NCI-H23 lung; 30.3% in the test on NCI-H226 lung; 71.6% in the test on NCI-H322M lung; 22.7% in the test with HOP-62 NSCLC; 8.7% (active) with NCI-H460 lung; 117% in the test on HOP-92 NSCLC. In addition, the values for the growth with NCI-H522 lung, in the test with 786-0 renal and in the test on COLO 205 colon were 40.4%, 12.1% and 34.2%, respectively.
On to `CN1CCN(Cc2ccc(C(=O)Nc3cccc(Nc4ccc5c(O)cccc5n4)c3)cc2C(F)(F)F)CC1`, for which the growth was -69.8% (active) in the test on NCI-H23 lung; 41.3% in the test on NCI-H226 lung; -18.6% (active) with NCI-H322M lung; -47.2% (active) in the test on HOP-62 NSCLC; -18.5% (active) in the test on NCI-H460 lung; -37.3% (active) in the test on HOP-92 NSCLC. The growth is -83.9% (active) in the test on NCI-H522 lung, -14.2% (active) with A549/ATCC NSCLC, -55.9% (active) in the test on 786-0 renal and -78.6% (active) with COLO 205 colon.
Turning to `COc1ccc(NC(=O)CSc2nnc(-c3ccc4nc(-c5ccc(Cl)cc5)[nH]c4c3)o2)cc1`, the growth in the test on NCI-H23 lung was -9.49% (active); with NCI-H226 lung it was 80.3%; with NCI-H322M lung it was 45.8%; in the test on HOP-62 NSCLC, 74.6%; in the test with NCI-H460 lung, 10.7%; in the test on HOP-92 NSCLC it was 102%. The growth in the test with NCI-H522 lung was 22.6%; with A549/ATCC NSCLC, 66%; in the test with 786-0 renal, 22.5%; in the test on COLO 205 colon, 96.8%.
For `COc1ccc(-c2ccc(SCC(=O)Nc3ccc(C#N)cc3)nn2)cc1`, the growth was 79.7% with NCI-H23 lung; 66.9% in the test on NCI-H226 lung; 88.4% in the test with NCI-H322M lung; 64.8% with HOP-62 NSCLC; 96.4% in the test with NCI-H460 lung; 86.9% with HOP-92 NSCLC. In addition, the values for the growth in the test with NCI-H522 lung, with 786-0 renal and with COLO 205 colon were 87.3%, 86.4% and 127%, respectively.
With `O=C1NC(=NC2CCCCCC2)N/C1=C\c1ccc2ncoc2c1`, the growth was 19.2% in the test with NCI-H23 lung; 14.9% with NCI-H226 lung; 24.5% with NCI-H322M lung; 36.8% in the test on HOP-62 NSCLC; 20.2% in the test with NCI-H460 lung; 51.3% with HOP-92 NSCLC. The growth with NCI-H522 lung is 12.6%; in the test on A549/ATCC NSCLC it was 17%; in the test on 786-0 renal, 40.6%; with COLO 205 colon, 9.19% (active).
Take `O=C(CSc1nnc(-c2ccc3nc(-c4ccc(Cl)cc4)[nH]c3c2)o1)Nc1ccc(Cl)cc1`: the growth in the test with NCI-H23 lung was -73.9% (active); in the test on NCI-H226 lung, -68.8% (active); with NCI-H322M lung it was -66.5% (active); in the test on HOP-62 NSCLC, -56.4% (active); in the test on NCI-H460 lung, -51.3% (active); in the test on HOP-92 NSCLC it was -6.37% (active). The growth is -45.1% (active) in the test with NCI-H522 lung, -58.4% (active) in the test on A549/ATCC NSCLC, -76.8% (active) in the test with 786-0 renal and 7.13% (active) in the test with COLO 205 colon.
As to `CC(=O)Nc1ccc(-n2cnc3cc(-c4ccc(O)cc4)ccc32)cc1F`, the growth with NCI-H23 lung is 49.2%; in the test on NCI-H226 lung, 9.75% (active); in the test on NCI-H322M lung, 52%; in the test with HOP-62 NSCLC it was 44.4%; with NCI-H460 lung, 10.5%; in the test with HOP-92 NSCLC it was 55.1%. Besides, the growth in the test with NCI-H522 lung was -42.7% (active); in the test on 786-0 renal, 32.4%; in the test on COLO 205 colon it was -11.4% (active).
`CC(=O)Nc1ccc(-n2cnc3cc(-c4ccc(NS(C)(=O)=O)cc4)ccc32)cc1`: the growth in the test on NCI-H23 lung was 61%; in the test with NCI-H226 lung, -68.4% (active); in the test on NCI-H322M lung, 59.1%; in the test on HOP-62 NSCLC, 75.4%; in the test on NCI-H460 lung, 33.4%; in the test with HOP-92 NSCLC, 39.7%. In addition, the growth was 46.9% in the test with NCI-H522 lung, 57% with A549/ATCC NSCLC, 52.3% in the test on 786-0 renal and 63.9% in the test on COLO 205 colon.
As for `O=C(Cc1ccc2c(c1)CN(C1CCC(=O)NC1=O)C2=O)NCc1cccc2ccccc12` (configuration not stated), the growth in the test on NCI-H23 lung was 12.7%; in the test with NCI-H226 lung it was 1.96% (active); with NCI-H322M lung, -4.15% (active); with HOP-62 NSCLC, -23.1% (active); in the test with NCI-H460 lung, 45.7%; with HOP-92 NSCLC, -28.3% (active). In addition, the growth was -21.4% (active) with NCI-H522 lung, -23.6% (active) with 786-0 renal and -35.7% (active) in the test on COLO 205 colon.
With `COc1cc2c(cc1OC)/C(=C\c1sc(Nc3ccc(O)cc3)nc1O)C(C(=O)O)=N2`, the growth is 47% with NCI-H23 lung; 63.7% with NCI-H226 lung; 53.8% in the test on NCI-H322M lung; 39.2% with HOP-62 NSCLC; 18.2% with NCI-H460 lung; 36.4% in the test on HOP-92 NSCLC. Also, the growth in the test with NCI-H522 lung was -18.3% (active); in the test with A549/ATCC NSCLC, 56.4%; with 786-0 renal it was 29.1%; with COLO 205 colon it was -30.7% (active).
As for `Cc1cccc2cc(-c3cc(-c4ccccc4)nc(=S)[nH]3)c(Cl)nc12`, the growth in the test with NCI-H23 lung is 82.2%; in the test on NCI-H226 lung, 90.5%; in the test with NCI-H322M lung, 90.2%; in the test on HOP-62 NSCLC it was 97.4%; with NCI-H460 lung, 101%; with HOP-92 NSCLC, 73.2%. In addition, the figures for the growth in the test on NCI-H522 lung, in the test on 786-0 renal and in the test on COLO 205 colon were 64.2%, 97.7% and 123%, respectively.
